# Bioassay records: PubChem, National Center for Advancing Translational Sciences (NCATS)
# D1 antagonist – Antagonist of Human D 1 Dopamine Receptor: qHTS; D(1A) dopamine receptor (Homo sapiens), P21728; HEK293 TREx D1 cells, calcium flux, dopamine EC80; hits give low values; activity change, negative = inhibition, % at 10 µM; 360,000 tested, 3.2% active; in the data active = activity change below about -30%; note: % is set by controls: 0 for no effect and ±100 for the full control effect
# Target sequence (P21728 whole entry, looked up): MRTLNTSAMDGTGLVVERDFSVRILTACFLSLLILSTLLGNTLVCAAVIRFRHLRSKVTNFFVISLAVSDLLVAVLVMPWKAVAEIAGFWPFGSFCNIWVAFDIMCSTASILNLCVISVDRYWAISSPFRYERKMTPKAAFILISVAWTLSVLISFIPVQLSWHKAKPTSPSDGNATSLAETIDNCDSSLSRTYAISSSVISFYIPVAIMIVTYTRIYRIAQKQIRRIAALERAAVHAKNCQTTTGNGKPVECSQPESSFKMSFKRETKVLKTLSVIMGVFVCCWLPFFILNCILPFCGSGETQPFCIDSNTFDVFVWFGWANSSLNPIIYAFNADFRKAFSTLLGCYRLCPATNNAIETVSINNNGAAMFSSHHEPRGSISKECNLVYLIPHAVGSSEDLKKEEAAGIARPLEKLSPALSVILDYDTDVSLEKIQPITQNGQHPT
#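 Cells carrying a force-coupled, tetracycline-inducible human D1 receptor report calcium flux. Each well gets a 10 s baseline, compound with 180 s monitoring, then an EC80 dopamine stimulus with a second 180 s kinetic read.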
# D1 ag – Allosteric Agonists of the Human D1 Dopamine Receptor: qHTS; HEK293 T-REx D1 cells, calcium flux, agonist mode; AID 504660, 2011; 360,000 tested, 1% active; activation, % at 2 µM; note: 0% is about no effect
#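 Inducible HEK293 T-REx D1 cells, force-coupled to calcium signalling, were plated at 4000 cells/well with tetracycline and held overnight at 30 C. After no-wash calcium dye loading, compound-evoked calcium rise over 180 s flagged agonists.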
# D1 PAM – Potentiators of Human D1 Dopamine Receptor: qHTS; D(1A) dopamine receptor (Homo sapiens), P21728; HEK293 TREx D1 cells, calcium flux, dopamine EC20 potentiation; potentiation, % at 10 µM; 360,000 tested, 0.036% active; in the data active = potentiation above about 30%; note: 0% is about no effect
# TRHR enhancer – qHTS for Small Molecule Agonists and Allosteric Enhancers of Human TRH Receptor: Primary Screen for Enhancers; 360,000 tested, 0.66% active; TRHR cells, fluo-8 calcium fluorescence, EC20 TRH enhancement; enhancement, % at 2 µM; in the data active = enhancement above about 30%; note: 0% is about no effect
#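 Enhancer read-out: after compound pinning and an initial kinetic agonist-mode read, an EC20 of TRH (10 nM final) was injected and fluo-8 calcium signal (Ex 480/Em 530) followed at 1 s/cycle for 100 cycles in TRHR-expressing cells.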
# TRHR agonist – qHTS for Small Molecule Agonists and Allosteric Enhancers of Human TRH Receptor: Primary Screen for Agonists | Thyrotropin-releasing hormone receptor (Homo sapiens), P34981 | TRHR cells, calcium flux fluo-8, FDSS agonist mode | activation, % at 2 µM | 360,000 tested, 0.18% active | AID 493084, 2011; note: 0% is about no effect
#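 Read-out: compound-evoked intracellular calcium rise in TRHR cells, fluo-8 dye, kinetic FDSS fluorescence at 1 s/cycle following a 10-cycle baseline. Cells cultured overnight before dye loading (30 min–1.5 h, RT).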
# * marks the source's active call; other numbers are inactive results. Sampled rows, rich in hits. Any-hit rate of the full collection: about 4.7%. Cut-off read from the data, not from the text of the source, unless noted: active = activation above about 30%; inactive = the rest.
SMILES,D1 antagonist,D1 ag,D1 PAM,TRHR enhancer,TRHR agonist
COc1ccc(C(=O)C(OC(=O)c2ccc(C)c(NC(C)=O)c2)c2ccccc2)cc1 (stereo unspecified),2.2,1.1,6.0,14.2,1.6
Cc1ccc(N2CC(C(=O)N3CCc4ccccc43)CC2=O)cc1 (stereo unspecified),-13.4,-1.5,-3.2,0.2,-0.5
CCOc1ccccc1NC(=O)Cn1cc(C(=O)c2ccc(Cl)cc2)c(=O)c2ccc(C)nc21,-2.0,0.1,-0.2,9.2,1.6
COc1ccc(NC(=O)CSc2nc3ccccc3nc2N2CCOCC2)cc1,-9.0,3.0,0.8,-5.3,-0.4
CCN(CC)CCN(Cc1cc2cc3c(cc2[nH]c1=O)OCCO3)C(=S)NC,-31.4*,-1.9,-8.0,-3.9,0.0
O=C(c1ccc([N+](=O)[O-])cc1)N1CCC(n2nnc3cc(F)ccc32)CC1,30.5,0.1,4.2,40.4*,-0.5
CCC1=C(c2ccc(C)cc2)S(=O)(=O)N=C1N1CCC(C(=O)Nc2ccccc2F)CC1,-16.7,4.3,-6.7,16.7,-0.4
CCOc1cccc(C(=O)Nc2ccncc2)c1,-32.1*,7.2,-4.9,4.6,0.3
CC(C)NCC(O)COCc1ccc(Cl)cc1 (stereo unspecified),4.0,1.4,-2.1,2.6,0.8
CC(C)N(Cc1ccccc1)S(=O)(=O)c1ccc(Cl)nc1,-40.7*,-0.5,-8.5,-7.3,0.5
Brc1cccc(CNCCSc2nnnn2-c2ccccc2)c1,6.5,5.4,5.5,-2.8,-1.6
O=C(CN1CCN(Cc2ccc(F)cc2)CC1)Nc1nc2ccccc2s1,-30.3*,12.0,-3.2,-7.1,0.0
Cc1ccccc1S(=O)(=O)N1CCN(S(=O)(=O)c2ccc3c(c2)OCCO3)CC1,-12.1,3.9,3.5,2.2,0.3
COc1ccc(/C=C/C(=O)NCc2cccnc2)cc1,-40.3*,-1.2,-5.7,-5.4,-0.7
COc1ccc(NC(=O)c2sc3nc(C)c(C(=O)Nc4ccc(C)cc4C)c(-c4sccc4C)c3c2N)cc1,10.0,14.7,1.9,-3.3,3.5
O=C(CCn1c(=O)c2cccn2c2cccnc21)NCc1ccccc1Br,8.5,1.0,-1.9,-2.3,-0.1
COc1cc(OC)cc(C(=O)Nc2nc(-c3nnn(-c4ccc(F)c(Cl)c4)c3C)ns2)c1,-13.4,8.3,0.3,0.3,-0.5
OC(COc1ccccc1)CN1CCN(Cc2ccc3c(c2)OCO3)CC1 (stereo unspecified),-1.9,1.0,-6.8,-0.8,0.8
CCn1c(=O)n(CC2CCC(C(=O)NC(C)C)CC2)c(=O)c2sccc21 (stereo unspecified),1.8,0.8,-0.4,-6.7,0.2
COc1ccc(-c2c(-c3cc(OC)cc(OC)c3)n(C)c3ccc(Br)cc23)cc1,-19.7,-0.1,-0.3,6.2,-0.1
CC1=CC(C)(C)N=C(Nc2ccc(C)cc2)S1,-33.0*,4.2,-11.7,-4.5,0.5
COc1ccc(-n2c(=O)c3c(c4cc(OC)ccc4n3C)n(CCC(C)C)c2=O)cc1,-4.9,0.0,3.3,-3.8,-0.5
CCOc1ccc(CCNC(=O)c2cn(CC)c3ccc(S(=O)(=O)N4CCc5ccccc5C4)cc3c2=O)cc1OCC,-47.4*,0.3,8.7,-4.4,0.7
CC(=O)NC(=O)c1nnn(Cc2ccccc2)c1NC(C)=O,12.6,1.5,-12.4,33.9*,-0.3
N=c1c2c(-c3ccccc3)c(-c3ccccc3)n(Cc3ccccc3)c2ncn1CCO,56.1,218.1*,45.6*,4.0,-0.3
N#CC1CC(c2ccccc2)Nc2cc(Cl)ccc2N1 (stereo unspecified),-89.9*,18.5,-5.3,13.4,-0.5
CN(C)CCNc1nc2sc3c(c2c(=O)n1CCc1ccccc1)CCCCC3,-35.5*,105.7*,0.1,1.8,8.0
Cc1nc2c(-c3ccccc3)c(C)nn2c(SCC(N)=O)c1Cc1ccccc1,10.4,-0.7,-3.4,34.3*,0.4
CC(=O)Oc1cccc(N2C(=O)c3ccccc3C2=O)c1,-30.6*,0.2,5.0,2.8,-0.3
